In PubChem BioAssay (Tox21):
Results filed as inconclusive are left out. Activity calls are given as the source filed them. Unless noted, calls follow the shape of the dose curve; as a rule, active = well fitted curve in the direction sought with a large enough effect in the repeat runs; inconclusive = weak or mixed curves; inactive = no such curve, though single readings can be large; an effect the other way counts as inactive or inconclusive.

How the values were obtained:
[1] = qHTS assay to identify small molecule agonists of the hypoxia (HIF-1) signaling pathway - cell viability counter screen (AID 1224844; calls by dose curve; also: nearly all actives have a fitted effect of over 50% in size)
Summary of the method: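 CellTiter-Glo luminescence read-out, 30 min RT, taken in the same wells as the beta-lactamase HRE reporter assay; HRE-bla ME-180 cells, 0.5% dialyzed FBS, 17 hr compound treatment at 37C, 5% CO2.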

[2] = qHTS assay to identify small molecule agonists of H2AX (AID 1224845; active = well fitted activation curve with a large enough effect in the signal ratio in the repeat runs, not every such curve was filed as active; the % refers to the signal ratio)
Summary of the method: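 Wild-type CHO-K1 cells plated overnight, then exposed 3 hr at 37C to compounds at 15 concentrations (0.76% DMSO). Lysed, then HTRF anti-pH2AX(S139)-cryptate/anti-H2AX-d2 detection after 24 hr at room temperature; emissions 665 and 620 nm.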

[3] = qHTS assay to identify small molecule agonists of the hypoxia (HIF-1) signaling pathway (AID 1224846; active = well fitted activation curve with a large enough effect in the signal ratio in the repeat runs, not every such curve was filed as active; the % refers to the signal ratio)
Summary of the method: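 Beta-lactamase FRET read-out (CCF4-AM substrate) from ME-180 cells carrying an HRE-driven bla reporter, after 17 hrs compound exposure at 37C/5% CO2. Cells were seeded at 2,000 per well in 0.5% dialyzed FBS medium and preincubated 5 hrs.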

[4] = qHTS RealTime-Glo MT Cell Viability Assay in HepG2 cells - 24 hour (AID 1224867); also: nearly all actives have a fitted effect of over 50% in size
Summary of the method: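 Tox21 10K library screened in qHTS format on HepG2 cells carrying RealTime-Glo reagents. Compounds were added after a 5 h preincubation, and the luminescent signal from continuous culture was measured repeatedly during 40 h treatment.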

[5] = qHTS RealTime-Glo MT Cell Viability Assay in HEK293 cells - 32 hour (AID 1224868); also: top concentration of the series differs between compounds; nearly all actives have a fitted effect of over 50% in size
Summary of the method: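 Luminescence generated by NanoLuc from substrate produced by living HEK293 cells served as the viability signal. Each value reflects the reading at its stated time point during continuous 40 h compound exposure at 37 C.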

[6] = A CellTox Green Cytotoxicity Assay to monitor cytotoxicity in HEK293 cells - 0 hour (AID 1224869); also: nearly all actives have a fitted effect of over 50% in size
Summary of the method: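 Read-out: fluorescence of a cell-impermeant cyanine dye staining DNA of dead cells, proportional to cytotoxicity. HEK293, 600 cells/well with reagent, compound (23 nL DMSO) added after 5 h; reads at 0, 8, 16, 24, 32, 40 h.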

[7] = qHTS RealTime-Glo MT Cell Viability Assay in HepG2 cells - 40 hour (AID 1224870); also: nearly all actives have a fitted effect of over 50% in size
Summary of the method: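 HepG2 cells mixed with RealTime-Glo MT reagents (NanoLuc plus cell-permeant prosubstrate) were seeded at 600 cells/well, incubated 5 h at 37 C/5% CO2, then pinned with compounds in DMSO; nonlytic luminescence tracked viability during 40 h treatment.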

[8] = qHTS assay to identify small molecule agonists of H2AX - cell viability counter screen (AID 1224847; calls by dose curve; also: top concentration of the series differs between compounds; nearly all actives have a fitted effect of over 30% in size)
Summary of the method: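 Compounds tested at 15 concentrations were incubated 3 hr at 37C with wild-type CHO-K1 cells; cellular ATP-based luminescence (CellTiter-Glo) indicated viability.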

[9] = qHTS assay to identify small molecule antagonists of the estrogen related receptor (ERR) signaling pathway from Tox21 library (AID 1224848); also: nearly all actives have a fitted effect of over 50% in size
Summary of the method: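 First, 2,000 ERR cells per well were plated and held 6 h at 37 C/5% CO2. Next, compounds in DMSO were pinned in and left 18 h at 37 C. Finally, ONE-Glo was added and luminescence read after 30 min at room temperature.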

[10] = qHTS assay to identify small molecule agonists of the estrogen related receptor (ERR) signaling pathway from Tox21 library (AID 1224849; calls by dose curve; also: nearly all actives have a fitted effect of over 15% in size); conditions: ERR reporter cell line, ONE-Glo luciferase, 18 h; at 92.4 µM (top of the series) unless noted
Summary of the method: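 Luminescence readout (ONE-Glo, 30 min RT) after 18 h compound exposure at 37 C of NTP-supplied ERR reporter cells; cells were plated 6 h before compound addition by pin tool.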
% is scaled to controls: 0 for no effect and ±100 for the full control effect.

CCN[C@@H](C)Cc1cccc(C(F)(F)F)c1
inactive: Potency [1] | outcome [2] | outcome [3] | Potency [4] | Potency [5] | outcome [6] | Potency [7]

O=P(O)(O)CN(CP(=O)(O)O)CP(=O)(O)O
inactive: Potency [1] | outcome [2] | outcome [3] | Potency [8] | Potency [4] | cytotoxicity [6] 9.86% [at 15.8 µM]

CCOC(=O)COc1ccc(Cl)cc1Cl
inactive: Potency [1] | outcome [2] | outcome [3] | Potency [4] | Potency [5]

C/C=C/CC#N
inactive: Potency [1] | outcome [2] | outcome [3] | Potency [8] | Potency [4] | Potency [5] | Potency [7]

CCCC(C)(COC(N)=O)COC(N)=O
inactive: Potency [1] | outcome [2] | outcome [3] | Potency [9] | activity change, positive = activation [10] 0.442% | Potency [4] | Potency [5] | outcome [6] | Potency [7]

COP(=O)(O)OC
inactive: Potency [1] | outcome [2] | outcome [3] | Potency [8] | Potency [4] | Potency [5] | outcome [6] | Potency [7]

COc1ccc2c(C(=O)c3ccc(Cl)cc3)c(C)n(CC(=O)O)c2c1
inactive: Potency [1] | outcome [2] | outcome [3] | Potency [8] | Potency [4] | Potency [5] | outcome [6] | Potency [7]

[P]#[In]
inactive: Potency [1] | outcome [2] | outcome [3] | Potency [9] | activity change, positive = activation [10] 3.59% | Potency [4] | Potency [5] | outcome [6] | Potency [7]

CCCCCCCCSC(=O)Oc1cc(Cl)nnc1-c1ccccc1
inactive: Potency [1] | outcome [2] | outcome [3] | Potency [4] | Potency [5] | outcome [6]

Oc1ccc(Cc2ccc(O)cc2)cc1
inactive: Potency [1] | outcome [2] | outcome [3] | Potency [9] | activity change, positive = activation [10] 5.91% | Potency [4] | outcome [6]

C=CCc1cc(OC)c2c(c1)OCO2
inactive: Potency [1] | outcome [2] | outcome [3] | Potency [8] | Potency [4] | Potency [5] | Potency [7]

CC#Cc1cc(C)nc(Nc2ccccc2)n1
inactive: Potency [1] | outcome [2] | outcome [3] | Potency [8] | Potency [4] | Potency [7]

c1cncc([C@@H]2CCCCN2)c1
inactive: Potency [1] | outcome [2] | outcome [3] | Potency [8] | Potency [4] | Potency [5] | outcome [6] | Potency [7]

CC(C)(N)Cc1ccccc1Cl
inactive: Potency [1] | outcome [2] | outcome [3] | Potency [9] | activity change, positive = activation [10] -8.42% [at 42.5 µM] | Potency [4] | Potency [5] | Potency [7]

C[N+]1(C)CCCCC1
inactive: Potency [1] | outcome [2] | outcome [3] | Potency [8] | Potency [4] | Potency [5] | outcome [6] | Potency [7]

CCCC(C)C1(CC)C(=O)N=C(S)NC1=O (configuration not stated)
inactive: Potency [1] | outcome [2] | outcome [3] | Potency [8] | Potency [4] | Potency [5] | Potency [7]

ClCCN1CCCC1
inactive: Potency [1] | outcome [2] | outcome [3] | Potency [8] | Potency [4] | Potency [5] | Potency [7]

CCOP(=O)(CN(CCO)CCO)OCC
inactive: Potency [1] | outcome [2] | outcome [3] | Potency [4] | Potency [5] | outcome [6]

Cn1c(N)nc2c3cccnc3ccc21
inactive: Potency [1] | outcome [2] | outcome [3] | Potency [4] | Potency [5] | outcome [6] | Potency [7]

BrCc1ccc(Br)cc1
inactive: Potency [1] | outcome [2] | outcome [3] | Potency [8] | Potency [4] | Potency [5] | Potency [7]

CCCCCCCCBr
inactive: Potency [1] | outcome [2] | outcome [3] | Potency [8] | Potency [4] | Potency [5] | Potency [7]

CC(C)C(C)(N)C#N (configuration not stated)
inactive: Potency [1] | outcome [2] | outcome [3] | Potency [8] | Potency [4] | Potency [5] | Potency [7]

CCC(=O)c1ccc(Cl)cc1
inactive: Potency [1] | outcome [2] | outcome [3] | Potency [9] | activity change, positive = activation [10] 6.34% | Potency [4] | outcome [6] | Potency [7]

NC(=O)OCCCc1ccccc1
inactive: Potency [1] | outcome [2] | outcome [3] | Potency [8] | Potency [4] | Potency [5] | outcome [6] | Potency [7]

Cl/C=C/CCl
inactive: Potency [1] | outcome [2] | outcome [3] | Potency [9] | activity change, positive = activation [10] 5.39% | Potency [4] | Potency [5] | outcome [6] | Potency [7]

Cc1ccc2c(c1)C1CN(C)CCC1N2 (configuration not stated)
inactive: activity change, negative = cytotoxicity [1] -1.4% [at 15.8 µM] | activation [3] 0.38% [at 15.8 µM] | activity change, negative = cytotoxicity [8] -2.09% [at 31.6 µM] | activity, negative = inhibition [9] 10.8% [at 19 µM] | activity change, positive = activation [10] 6.1% [at 19 µM] | activity change, negative = cytotoxicity [4] -2.75% [at 15.8 µM] | activity change, negative = cytotoxic [5] 0.479% [at 15.8 µM] | cytotoxicity [6] -0.0492% [at 15.8 µM] | activity change, negative = cytotoxic [7] 2.24% [at 15.8 µM]

CCSC(=O)Cl
inactive: Potency [1] | outcome [3] | Potency [8] | Potency [9] | activity change, positive = activation [10] 13.4% | Potency [4] | Potency [5] | outcome [6] | Potency [7]

CCC(C(N)=O)N1CCCC1=O (configuration not stated)
inactive: Potency [1] | outcome [3] | Potency [8] | Potency [4] | Potency [5] | outcome [6] | Potency [7]

CCC1(c2cccc(O)c2)CCCCN(C)C1 (configuration not stated)
inactive: Potency [1] | outcome [2] | Potency [8] | Potency [4] | Potency [5] | outcome [6] | Potency [7]

O=C(Cl)C(Cl)Cl
inactive: Potency [1] | outcome [2] | outcome [3] | Potency [4] | Potency [5] | outcome [6] | Potency [7]

CCN1CCCC1CNC(=O)C(O)(c1ccccc1)c1ccccc1 (configuration not stated)
inactive: Potency [1] | outcome [2] | outcome [3] | Potency [4] | Potency [5] | Potency [7]
